The list is not random: actives were taken first. Their share in the collection is about 4.5%.
Efflux pump inh = antifungal efflux pump inhibition, Nile Red retention. AID 485275. inhibition, % at 10 µM. 0.44% of 330,000 active. S. cerevisiae Candida pump triplex;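 active = plate passing quality check with inhibition over a set limit, or well fluorescence over plate mean plus 4 SD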;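 also: Nile Red retained in pooled yeast measured as flow cytometry median fluorescence; 0% = buffer negative control and 100% = Enniatin B positive control; higher means more Nile Red kept so more efflux inhibition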
HDAC3 inhib = blocks human histone deacetylase 3. recombinant HDAC3, fluorogenic peptide/trypsin coupled, fluorescence. inhibition, % at 8.3 µM. 0.15% of 320,000 active; in the data active = inhibition above about 26%, passing the limit was not always enough; inconclusive = no clear call, values can overlap the other calls
Target sequence (O15379 whole entry, looked up): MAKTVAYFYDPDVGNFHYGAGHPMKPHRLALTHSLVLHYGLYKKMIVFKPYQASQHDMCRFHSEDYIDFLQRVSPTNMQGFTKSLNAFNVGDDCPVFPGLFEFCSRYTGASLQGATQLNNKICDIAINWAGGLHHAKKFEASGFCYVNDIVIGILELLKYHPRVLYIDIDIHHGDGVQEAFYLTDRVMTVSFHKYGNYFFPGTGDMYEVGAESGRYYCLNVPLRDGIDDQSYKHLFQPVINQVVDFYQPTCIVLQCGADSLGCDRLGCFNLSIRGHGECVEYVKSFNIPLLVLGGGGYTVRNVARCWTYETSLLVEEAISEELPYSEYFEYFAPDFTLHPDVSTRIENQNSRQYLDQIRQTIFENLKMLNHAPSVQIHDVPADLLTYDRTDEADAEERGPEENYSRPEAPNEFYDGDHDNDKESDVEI
GRK2 aptamer HTS = blocks RNA aptamer binding to human GRK2; P25098; bead flow cytometry, FAM-aptamer displacement from GRK2; inhibition of aptamer binding, % at 10 µM; 0.59% of 330,000 active;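 active = inhibition of aptamer binding above 40%, roughly 3 SD of noise, on plates passing a quality check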;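 also: median bead fluorescence of bound FAM aptamer so fluorescent compounds give negative values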
ALR inh = blocks human ALR sulfhydryl oxidase activity. P55789. purified ALR, DTT oxidation, H2O2 HRP-luminol luminescence. inhibition, % (test concentration not listed). 3.8% of 290,000 active. AID 485317;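 active = mean replicate inhibition above about 79%, with every replicate also reaching it, limit read from the data; inconclusive = only one of the two criteria met; inactive = mean below limit and not every replicate reaching it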
Target sequence (P55789 whole entry, looked up): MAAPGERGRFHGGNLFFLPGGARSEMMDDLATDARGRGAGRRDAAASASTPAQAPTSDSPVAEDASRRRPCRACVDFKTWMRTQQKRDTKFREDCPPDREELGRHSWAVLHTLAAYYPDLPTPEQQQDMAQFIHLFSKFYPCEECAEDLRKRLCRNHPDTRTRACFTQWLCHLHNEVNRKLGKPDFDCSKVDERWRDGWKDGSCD
Rtt109 HAT inh = C. albicans Rtt109 histone acetyltransferase inhibition; 0.16% of 330,000 active; purified Rtt109/Vps75, ThioGlo CoA-SH fluorescence, 4 h; Q5AAJ8; inhibition, % at 34.9 µM;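 active = inhibition of at least 50% in every replicate; inconclusive = best replicate reaches 50% inhibition but some replicates fall short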
Rce1 inh = inhibitors of yeast Ras-converting enzyme; Q03530; yeast membranes, quenched prenylated peptide cleavage fluorescence; calls only; 0.27% of 290,000 active; AID 2563;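 active = fall in fluorescence gain of 50% or more versus controls, with final raw signal at or below 3038400; inconclusive = same 50% fall but final raw signal above 3038400; inactive = fall in fluorescence gain under 50%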;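 also: plate controls were neutral control wells for no effect and wells lacking membranes for full effect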
* marks the source's active call; other numbers are inactive results.

`Oc1ccc(N=Nc2ccccc2)cc1` gave Efflux pump inh -0.1, HDAC3 inhib 9.0, GRK2 aptamer HTS 1.0, ALR inh 98.8*, Rtt109 HAT inh 0.9 and Rce1 inh inactive.
`CCN(CC)c1ccc(NC(=O)c2cccnc2)c(C)c1` gave Efflux pump inh 0.4, HDAC3 inhib 1.7, GRK2 aptamer HTS 0.0, ALR inh 95.8*, Rtt109 HAT inh 15.4 and Rce1 inh inactive.
For O=C(CN1C(=O)NC2(CCCCC2)C1=O)NCC(=O)Nc1ccc(F)c(F)c1 the results were Efflux pump inh 0.1, HDAC3 inhib -2.5, GRK2 aptamer HTS 3.0, ALR inh -7.6, Rtt109 HAT inh -0.6 and Rce1 inh inactive.
`Oc1ccccc1-c1cc(-c2ccccc2Cl)[nH]n1` gave Efflux pump inh 0.0, HDAC3 inhib 8.0, GRK2 aptamer HTS 0.0, ALR inh 89.0*, Rtt109 HAT inh 5.6 and Rce1 inh inactive.
For COc1ccc(C(=O)NC(C)c2ccncc2)cc1S(=O)(=O)N(C)Cc1ccccc1 (stereo not drawn) the results were Efflux pump inh -0.2, HDAC3 inhib 0.5, GRK2 aptamer HTS 0.0 and Rtt109 HAT inh 9.9.
`CC1CCN(C(=O)c2cc3nc(-c4ccccc4)cc(-c4ccccc4)n3n2)CC1` gave Efflux pump inh 0.0, HDAC3 inhib 1.3, GRK2 aptamer HTS 1.0, ALR inh 6.4, Rtt109 HAT inh -20.6 and Rce1 inh active.
Screening Cc1ccn2c(Nc3ccc4c(c3)OCO4)c(-c3ccc(O)cc3)nc2c1 returned Efflux pump inh 0.2, HDAC3 inhib -125.4, GRK2 aptamer HTS 14.0, ALR inh 84.8*, Rtt109 HAT inh 6.9 and Rce1 inh inactive.
For COc1ccc([N+](=O)[O-])cc1NC1CCCCC1 the results were Efflux pump inh -0.5, HDAC3 inhib -1.0, GRK2 aptamer HTS 3.0, ALR inh 98.8*, Rtt109 HAT inh -6.0 and Rce1 inh inactive.
For N#CCCN1CCN(C(=S)c2ccc(-c3cccc(Cl)c3)o2)CC1 the results were Efflux pump inh -0.1, HDAC3 inhib 4.8, GRK2 aptamer HTS 0.0, ALR inh -2.1, Rtt109 HAT inh -2.3 and Rce1 inh inactive.
`Cc1ccccc1Nc1nc(NCc2ccco2)c2ccccc2n1` gave Efflux pump inh 0.0, HDAC3 inhib 4.6, GRK2 aptamer HTS 0.0, ALR inh -13.6, Rtt109 HAT inh 16.7 and Rce1 inh inactive.
Screening O=[N+]([O-])c1c(Nc2ccccc2O)cc(N2CCOCC2)c2nonc12 returned Efflux pump inh -0.1, HDAC3 inhib -10.3, GRK2 aptamer HTS 7.0, ALR inh -42.9, Rtt109 HAT inh 1.4 and Rce1 inh inactive.
For Cc1cc(NC(=O)CSCC(=O)N2CCN(c3ccccc3)CC2)no1 the results were Efflux pump inh 0.0, HDAC3 inhib -4.0, GRK2 aptamer HTS 1.0, ALR inh 99.1* and Rtt109 HAT inh 4.5.
For C/C(=N\N(Cc1ccccc1)c1ccccc1)c1cccnc1 the results were Efflux pump inh 0.0, HDAC3 inhib -0.7, GRK2 aptamer HTS 0.0, ALR inh 98.5*, Rtt109 HAT inh 4.0 and Rce1 inh inactive.
COc1cc([N+](=O)[O-])ccc1NC(=O)CCS(=O)(=O)c1ccc2c(c1)n(C)c(=O)c(=O)n2C was read as Efflux pump inh -0.1, HDAC3 inhib -1.9, GRK2 aptamer HTS 2.0, ALR inh -10.3, Rtt109 HAT inh -4.3 and Rce1 inh inactive.
[O-]c1c[n+](-c2ccc(-[n+]3cc([O-])on3)cc2)no1 was read as Efflux pump inh -0.2, HDAC3 inhib 2.4, GRK2 aptamer HTS 1.0, ALR inh 98.1* and Rtt109 HAT inh 3.1.
For O=c1[nH]c(C2CCN(S(=O)(=O)c3ccc(S(=O)(=O)NC4CC4)cc3)CC2)nc2c1nnn2Cc1ccccc1 the results were Efflux pump inh 0.5, HDAC3 inhib 3.6, GRK2 aptamer HTS 3.0, ALR inh -13.3, Rtt109 HAT inh 18.7 and Rce1 inh inactive.
`O=S(=O)(CCN1CCOCC1)c1ccc(OC(F)(F)F)cc1` gave Efflux pump inh 0.0, HDAC3 inhib 1.0, GRK2 aptamer HTS 0.0, ALR inh -7.6, Rtt109 HAT inh -3.9 and Rce1 inh inactive.
Screening CCOc1cc(N2CCOCC2)c(OCC)cc1NC(=O)C1CC(=O)N(c2ccc(C)cc2)C1 (stereo not drawn) returned Efflux pump inh -0.1, HDAC3 inhib 0.7, GRK2 aptamer HTS 4.0, ALR inh -13.2 and Rtt109 HAT inh 3.2.
`CC(=O)NNC(=O)c1[nH]c2ccc(Br)cc2c1-c1ccccc1` gave Efflux pump inh 0.0, HDAC3 inhib 2.0, GRK2 aptamer HTS 0.0, ALR inh 96.9*, Rtt109 HAT inh -2.4 and Rce1 inh inactive.
Screening O=C(O)CCn1cc(C2CC(c3ccccc3)=NN2c2ccccc2)c(-c2ccccc2)n1 (stereo not drawn) returned Efflux pump inh -0.2, HDAC3 inhib -85.3, GRK2 aptamer HTS 1.0, ALR inh 98.8*, Rtt109 HAT inh -151.2 and Rce1 inh inactive.
`COc1ccc(NC(=O)CN(C)C(=O)c2c(-c3c(F)cccc3Cl)noc2C)cc1` gave Efflux pump inh 0.0, HDAC3 inhib 0.0, GRK2 aptamer HTS 0.0, ALR inh -3.1, Rtt109 HAT inh -3.7 and Rce1 inh inactive.
Screening COc1ccc2[nH]c(=O)c(CN(Cc3nnnn3Cc3ccc(F)cc3)CC3CCCO3)cc2c1 (stereo not drawn) returned Efflux pump inh 0.6, HDAC3 inhib -3.3, GRK2 aptamer HTS 1.0, ALR inh -30.7, Rtt109 HAT inh -14.2 and Rce1 inh inactive.
For COc1ccc(C(C)=O)cc1CSCCC(=O)O the results were Efflux pump inh 0.1, HDAC3 inhib 0.8, GRK2 aptamer HTS 0.0, ALR inh 98.3*, Rtt109 HAT inh -4.5 and Rce1 inh inactive.
For COc1cc(OC)cc(-c2oc(=O)c3cc(OC)c(OC)cc3c2/C=C/c2ccc(F)cc2)c1 the results were Efflux pump inh 0.1, HDAC3 inhib 1.9, GRK2 aptamer HTS 0.0, ALR inh -2.2 and Rtt109 HAT inh -2.3.
`Cc1cc(-c2nnc(CCC(=O)NCc3ccc(OC(F)(F)F)cc3)o2)no1` gave Efflux pump inh 0.0, HDAC3 inhib -5.0, GRK2 aptamer HTS 0.0, ALR inh 0.5, Rtt109 HAT inh 11.9 and Rce1 inh inactive.
Screening CCOc1cc(-c2cc(-c3ccccc3)nc(N)c2C#N)ccc1O returned Efflux pump inh -0.1, HDAC3 inhib 9.5, GRK2 aptamer HTS 3.0, ALR inh 94.6*, Rtt109 HAT inh 9.8 and Rce1 inh inactive.
`Cc1ccc(NC(=O)COC(=O)c2ccc(Cl)nc2)cc1S(=O)(=O)N1CCCCC1` gave Efflux pump inh 0.1, HDAC3 inhib 0.9, GRK2 aptamer HTS 2.0, ALR inh -0.4 and Rtt109 HAT inh 16.0.
`CCN(CC)c1ccc(NC(=O)COC(=O)C23CCC(=O)N2c2ccccc2S3)cc1` (stereo not drawn) gave Efflux pump inh 0.1, HDAC3 inhib 3.6, GRK2 aptamer HTS 0.0, ALR inh 96.8*, Rtt109 HAT inh -0.6 and Rce1 inh inactive.
O=C(CSc1nc(=O)n(CCCN2CCOCC2)c2c1CCC2)Nc1ccc(F)cc1 was read as Efflux pump inh 0.1, HDAC3 inhib 2.9, GRK2 aptamer HTS 0.0, ALR inh 97.7*, Rtt109 HAT inh 1.8 and Rce1 inh inactive.

Screening data from PubChem.
